# Inconclusive results are not listed. Where a call stands in place of a potency, no number is given. Calls of active or inactive are those of the source. Calls come from the whole dose curve; as a rule, active = well fitted activation curve with a large enough effect in the repeat runs; inconclusive = weak or mixed curves; inactive = flat fitted curve, though single readings scatter.
# Assay: A CellTox Green Cytotoxicity Assay to monitor cytotoxicity in HEK293 cells - 24 hour (AID 1224875); note: nearly all actives have a fitted effect of over 45% in size
# Details: CellTox Green fluorescence; series mostly up to 76.8 µM; activity change: at the top concentration
# Description: National Center for Advancing Translational Sciences [NCATS]
# NIH Chemical Genomics Center [NCGC]
# U.S. Environmental Protection Agency [EPA]
# National Institutes of Environmental Health Sciences [NIEHS]
# National Toxicology Program [NTP]
# Cell-based models are critical for drug discovery. Determining the natural cytotoxic effects resulting from test compounds is an essential research activity. A CellTox Green Cytotoxicity Assay to monitor cytotoxicity in real time of continues cell culture during 40 hours of the compound treatment was used to screen Tox21 10K library compounds in Hek293 cells. CellTox Green Cytotoxicity Assay is a nonlytic, homogeneous, biofluorescent method to measure cytotoxicity in cell culture after experimental manipulation. The assay system uses a proprietary asymmetric cyanine dye that is excluded from viable cells but preferentially stains the dead cell's DNA. […] Viable cells produce no appreciable increases in fluorescence. Therefore, the fluorescence signal produced by the binding interaction with dead cell DNA is proportional to cytotoxicity.
# The mixture of Hek293 cell suspension and reagents were dispensed at 600cells/6 ul/well in 1536-well tissue culture treated black solid bottom plates using a Multidrop dispenser. After the assay plates were incubated at a 37 C/5% CO2 incubator for 5 hours, 23 nL of compounds dissolved in DMSO, positive and negative controls was transferred to the assay plate by a pintool work station. The plates were incubated at 37 C for 40 hours. The fluorescence intensity were measured at 0h, 8h, 16h, 24h, 32h and 40h time points using ViewLux plate reader during compound treatment.
# Potency is the fitted concentration of half-maximal effect.
Compound,Potency,activity change
Clc1ccc(Cl)c(Cl)c1Cl,inactive,
CCCCNC(N)=O,inactive,
CC1Cc2ccccc2N1NC(=O)c1ccc(Cl)c(S(N)(=O)=O)c1 (stereo not given),inactive,
CC(=O)[C@@]1(O)CC[C@H]2[C@@H]3CCC4=CC(=O)CC[C@]4(C)[C@H]3CC[C@@]21C,inactive,
COC(=O)c1ccc(C(=O)OC)cc1,inactive,
CC1CC(OC(=O)c2ccccc2O)CC(C)(C)C1 (stereo not given),,5.72% (inactive)
CC(C)(CO)COC(=O)C(C)(C)CO,inactive,
Cc1ccc(C(=O)O)o1,inactive,
CC(C)Cc1ccccc1,inactive,
O=[N+]([O-])c1cccc(Cl)c1,inactive,
CCCCC/C=C\C/C=C\CCCCCCCC(=O)OC,inactive,
C=C(C)C(=O)OCCC[Si](OC)(OC)OC,,-1.52% (inactive)
CC(C)(C)C(=O)C1C(=O)c2ccccc2C1=O,inactive,
OCC1CCCO1 (stereo not given),inactive,
Cc1cc(O)cc(C)c1Cl,inactive,
NC(=O)/N=N/C(N)=O,inactive,
CS(=O)(=O)Nc1ccc([N+](=O)[O-])cc1Oc1ccccc1,inactive,
NS(=O)(=O)c1cc2c(cc1Cl)NC=NS2(=O)=O,inactive,
NC(=O)NNc1ccccc1,inactive,
O=C(Cl)c1c(Cl)c(Cl)c(C(=O)Cl)c(Cl)c1Cl,inactive,

Compound,Potency,activity change
O=C1N=C(O)CN1/N=C/c1ccc(-c2ccc([N+](=O)[O-])cc2)o1,inactive,
CCCCCCCCC,inactive,
CCC(=O)O,inactive,
CCCCCCCCCCCCOCC1CO1 (stereo not given),,-5.56% (inactive)
COC(=O)c1ccccc1O,inactive,
Oc1ccc(OCc2ccccc2)cc1,,"0.493% [at 35.3 µM, hits give high values] (inactive)"
Nc1c(S(=O)(=O)O)cc(Br)c2c1C(=O)c1ccccc1C2=O,inactive,
c1ccc2ccccc2c1,inactive,
Nc1nc2ncc(CNc3ccc(C(=O)N[C@@H](CCC(=O)O)C(=O)O)cc3)nc2c(=O)[nH]1,inactive,
CCCCCCCCCCC=CC1CC(=O)OC1=O (stereo not given),inactive,
COC(=O)Nc1nc2ccc(Sc3ccccc3)cc2[nH]1,inactive,
O=C1O[C@H](CO)[C@@H](O)[C@H](O)[C@H]1O,inactive,
Cc1cc(O)c2c(c1)C(=O)c1cc(O)cc(O)c1C2=O,inactive,
ClC1=C(Cl)C(Cl)(Cl)C(Cl)=C1Cl,38.9 µM (active),
OCC#CCO,,-7.65% (inactive)
O=C(O)c1cc(-c2ccccc2)nc2ccccc12,inactive,
CC(C)n1c(/C=C/[C@@H](O)C[C@@H](O)CC(=O)O)c(-c2ccc(F)cc2)c2ccccc21,,7.11% (inactive)
CC(C)(C)C1CCC(O)CC1 (stereo not given),inactive,
O=[N+]([O-])c1cc(N(CCO)CCO)ccc1NCCO,inactive,
OCCOCCOCCOCCO,inactive,

# — PubChem BioAssay (Tox21)
